Measured values from PubChem BioAssay (EPA / NIEHS).
Values joined by “and” are separate entries in the source; they are usually repeats but may differ in a detail not shown here. Equal entries are not always repeated. Where a structure was tested more than once in an assay, its records may differ in their call. Active and inactive are the calls of the source. Rule for the calls: active = hit-call score of the fitted dose curve at least 0.9, where 1 is the maximum; inactive = score below 0.9.

Read-out: Vascular cell adhesion molecule 1 (VCAM1), VCAM1 (gene 7412)
Assay: BSK_BF4T_VCAM1: BioMAP Diversity Plus: BF4T Assay for Vascular cell adhesion molecule 1 (VCAM1) Biomarker Activity (AID 2284249)
Details: primary human bronchial epithelial cells with fibroblasts
Method: BSK_BF4T is a cell-based, multiplexed-readout assay that uses bronchial epithelial cells and dermal fibroblasts, a human vascular primary cell, with measurements taken at 24 hours after chemical dosing in a microplate: 96-well plate.BSK_BF4T_VCAM1 is an assay component measured in the BSK_BF4T assay. It measures VCAM-1 antibody related to regulation of gene expression using ELISA technology.Data from the assay component BSK_BF4T_VCAM1 was analyzed at the endpoint, BSK_BF4T_VCAM1, in the positive analysis fitting direction relative to DMSO as the negative control and baseline of activity. Using a type of binding reporter, gain or loss-of-signal activity can be used to understand protein changes. To generalize the intended target to other relatable targets, this assay endpoint is annotated to the 'cell adhesion molecules' intended target family, where the subfamily is 'Immunoglobulin CAM'.
The levels of cell surface (or secreted, indicated by the prefix "s") biomarker endpoints were measured by ELISA. Overt cytotoxicity to cells in confluent adherent cultures (all systems other than the BT system) was assessed by measuring total protein levels using sulforhodamine B (SRB) staining in parallel cultures at the time of biomarker measurements, indicated as SRB endpoints. For proliferation assays for adherent cell types, individual cell types are cultured at sub-confluence and relative cell numbers quantified by SRB staining at time points optimized for each system (48 h: 3C and CASM3C systems; 72 h: BT and HDF3CGF systems; 96 h: SAg system). SRB was performed by staining cells with 0.1% SRB after fixation with 10% TCA and reading wells at 560 nm.Viability and proliferation of PBMC (T cells) was quantified by Alamar Blue reduction for the SAg and BT systems. For PBMC viability (referred to as PBMC Cytotoxicity within the assay endpoint names), cells were plated (75,000/well in a 96-well plate) and then chemical samples added for 1 h before addition of activators, SEB and TSST-1 (20 ng/mL final concentration each). Cells were incubated for 90 h. Then, Alamar Blue (20 uL/well) (Invitrogen, Cat DAL1100) was added for 6 h, and the plates were read with a fluorescence microplate reader at 546/580 nm (excitation/emission). For PBMC proliferation, cells were plated and activated as above but incubated for only 16 h prior to addition of Alamar Blue. Plates were read after 6 h.

Structure (SMILES)	outcome	AC50
O=C(O)C(F)(OC(F)(F)C(F)(OC(F)(F)C(F)(F)C(F)(F)F)C(F)(F)F)C(F)(F)F (stereo not given)	inactive	
O=C(O)C(F)(F)C(F)(F)F	inactive	
N=C(N)C(F)(F)C(F)(F)C(F)(F)C(F)(F)C(F)(F)C(F)(F)C(F)(F)F	inactive	
O=C(O)C(F)(F)C(F)(F)C(F)(F)C(F)(F)C(F)(F)C(F)(F)C(F)(F)C(F)(F)Cl	inactive	7.26 µM (active)
O=C(CC(=O)C(F)(F)C(F)(F)F)C(F)(F)F	inactive	
OCC(F)(F)C(F)(F)C(F)(F)C(F)(F)C(F)(F)C(F)(F)F	inactive	
O=S(=O)(OCC(F)F)C(F)(F)F	inactive	
FC(F)(I)C(F)(F)C(F)(F)C(F)(F)I		41.5 µM (active) and 47 µM (active) and 30 µM (active)
FC(F)(F)C(F)(F)C(F)(F)C(F)(F)C(F)(F)C(F)(F)C(F)(F)C(F)(F)CCS	inactive	
O=C(O)C(F)(F)C(F)(F)C(F)(F)C(F)(F)F	inactive	
OCCCC(F)(F)C(F)(F)C(F)(F)F	inactive	
C=C(C)C(=O)OCCC(F)(F)C(F)(F)C(F)(F)C(F)(F)C(F)(C(F)(F)F)C(F)(F)F	inactive	
C=C(C)C(=O)OCC(F)(F)C(F)(F)C(F)(F)F	inactive	
C=CC(F)(F)C(F)(F)C(F)(F)C(F)(F)C(F)(F)C(F)(F)C(F)(F)C(F)(F)F	inactive	
O=C(Cl)C(F)(F)C(F)(F)C(F)(F)C(F)(F)C(F)(F)C(F)(F)C(F)(F)C(F)(F)F		38.9 µM (active) and 47.4 µM (active) and 45.5 µM (active)
FC(F)(F)C(F)(F)C(F)(F)C(F)(F)C(F)(F)C(F)(F)CC1CO1 (stereo not given)	inactive	
O=C(O)C(F)(F)C(F)(F)C(F)(F)C(F)(F)C(F)(F)C(F)(F)C(F)(F)C(F)(F)C(F)(F)C(F)(F)C(F)(F)C(F)(F)F	inactive	
C=CC(=O)OCC(F)(F)C(F)(F)C(F)(F)C(F)(F)C(F)(F)C(F)(F)C(F)(F)F	inactive	
O=C(O)C(F)(F)C(F)(F)C(F)F	inactive	

Structure (SMILES)	outcome	AC50
O=C(O)C(F)(F)C(F)(F)C(F)(F)C(F)(F)C(F)(F)C(F)(F)C(F)(F)C(F)(F)C(F)(F)C(F)F	inactive	7.76 µM (active)
O=P(O)(O)OCCC(F)(F)C(F)(F)C(F)(F)C(F)(F)C(F)(F)C(F)(F)F	inactive	
FC(F)(F)C(F)(F)C(F)(F)C(F)(F)C(F)(F)C(F)(F)C(F)(F)C(F)(F)F	inactive	
O=C(O)C(F)(F)C(F)(F)C(F)(F)F	inactive	
FC(F)(F)C(F)(F)C(F)(F)C(F)(F)C(F)(F)C(F)(F)CCS	inactive	
O=C(O)C(F)(OC(F)(F)C(F)(OC(F)(F)C(F)(OC(F)(F)C(F)(F)C(F)(F)F)C(F)(F)F)C(F)(F)F)C(F)(F)F (stereo not given)	inactive	
CCCCCCCCC(F)(F)C(F)(F)C(F)(F)C(F)(F)C(F)(F)C(F)(F)F	inactive	
FC(F)(F)C(F)(F)C(F)(F)C(F)(F)C(F)(F)CCI	inactive	
O=C(O)C(F)(F)C(F)(F)C(F)(F)C(F)(F)C(F)(F)C(F)(F)C(F)(F)C(F)(F)C(F)(F)C(F)(F)C(F)(F)C(F)(F)C(F)(F)F	inactive	
FC(F)(F)C(F)(F)C(F)(F)C(F)(F)C(F)(F)C(F)(F)C(F)(F)Br	inactive	
C=CC(F)(F)C(F)(F)C(F)(F)C(F)(F)C(F)(F)C(F)(F)C(F)(F)C(F)(F)C=C	inactive	
OCC(F)(F)C(F)(F)C(F)(F)C(F)F	inactive	
FC(F)(F)C(F)(F)C(F)(F)C(F)(F)CCI	inactive	
CC(C)(C)C(=O)CC(=O)C(F)(F)C(F)(F)C(F)(F)F	inactive	
FC(F)(Br)C(F)(F)C(F)(F)C(F)(F)C(F)(F)C(F)(F)Br	inactive	
C=CC(=O)OCC(F)(F)C(F)(F)C(F)(F)C(F)(F)COC(=O)C=C		7.96 µM (active) and 10.9 µM (active)
OCCCC(F)(F)C(F)(F)C(F)(F)C(F)(F)C(F)(F)C(F)(F)C(F)(F)F		38.1 µM (active) and 42.2 µM (active)
FC(F)(F)C(F)(F)C(F)(F)C(F)(F)C(F)(F)C(F)(F)C(F)(F)I	inactive	
O=S(=O)(OCCOC(F)(F)F)C(F)(F)F	inactive	
